Shown are actives, neighbours in structure and some others; about 7.3% of the full set was active somewhere.
HCMV antiviral = qHTS Assay for inhibitors of the human cytomegalovirus (HCMV); activity change, negative = inhibition, % at 57.5 µM; actives 4.5% (n = 410,000); HFF cells, HCMV-luciferase reporter, 72 h; active compounds read low; in the data active = activity change below about -60%; inconclusive = no clear call, values can overlap the other calls; inactive = above about -39%
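Human foreskin fibroblasts infected with luciferase-reporter HCMV at MOI 1 PFU/cell, compounds at two doses. Luciferase measured 72 h post infection; normalized to buffer-only basal and Salinomycin (10uM) controls.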
Vaccinia mCherry = qHTS for Stage-Specific Inhibitors of Vaccinia Orthopoxvirus: mCherry Reporter Primary qHTS; Potency, µM (series often up to 36.5 µM), without a hit: top-dose activity change, negative = inhibition, hits mostly inhibitors; actives 0.63% (n = 310,000); Vaccinia virus mCherry reporter infection, fluorescence; AID 720579, 2013; calls by dose curve; tested in A549 cells; also: potency is read from the fitted curve at half-maximal effect; nearly all actives have a fitted effect of over 35% in size
Vaccinia Venus = qHTS for Stage-Specific Inhibitors of Vaccinia Orthopoxvirus: Venus Reporter Primary qHTS. Vaccinia virus Venus reporter expression, fluorescence. Potency, µM (top dose mostly 36.5 µM), for inactives: at the highest dose activity change, negative = inhibition, hits mostly inhibitors. actives 0.46% (n = 330,000). AID 720580, 2013; calls by dose curve; tested in A549 cells; also: potency is read from the fitted curve at half-maximal effect; nearly all actives have a fitted effect of over 30% in size
HCV inh = qHTS Assay for Inhibitors of Hepatitis C Virus (HCV). Potency, µM (doses to about 41.8 µM), for the others: at the highest dose activity change, negative = inhibition, most hits filed as inhibitors. actives 3.4% (n = 340,000). AID 651820, 2012. Huh7.5.1 HCVcc-Cre infection, luciferase reporter, 44 h; active = well fitted inhibition curve with a large enough effect; inconclusive = small, poorly fitted or top-dose-only effect, or another doubt; inactive = no such curve, though single readings can be large or run the other way; also: potency is read from the fitted curve at half-maximal effect
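Whole-lifecycle infectious HCVcc-Cre system; cells 1,000/well, compound then virus (~0.5 moi) added 4 h after plating, 44 h culture. Luciferase read 15 sec following 15 min substrate incubation, room temp.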
FMDV inh = High Throughput Screening for Foot and Mouth Disease Virus Antivirals; FMDV antiviral cell-based qHTS; Potency, µM (highest dose often 57.9 µM), inactives show at the highest dose activity change, negative = inhibition, usual class: inhibitors; actives 1.2% (n = 410,000); calls by dose curve; tested in HEK293T cells; also: read-out not given here; potency is read from the fitted curve at half-maximal effect; nearly all actives have a fitted effect of over 45% in size
* marks the source's active call; other numbers are inactive results; i = inactive; ? = inconclusive; / = no result given; [ ] = another dose, or the depositor's remark. % is scaled to controls: 0 for no effect and ±100 for the full control effect.

SMILES | HCMV antiviral | Vaccinia mCherry | Vaccinia Venus | HCV inh | FMDV inh
Cn1ncc(Cl)c1C(=O)Nc1ccncc1 | -3 | / | / | -2% | 4%
CN1CCN(c2ccc(NC(=S)NC(=O)c3cccc4ccccc34)cc2)CC1 | 0 | / | / | 11µM* | 12%
CC(=O)N1c2ccc(S(=O)(=O)N3CCC(C(=O)Nc4cc(C)cc(C)c4)CC3)cc2CC1C (stereo not drawn) | -61* | / | / | 3% | -24%
O=C(c1cccc(Cl)c1)c1nn(-c2ccccc2)c(=O)cc1C(F)(F)F | -72* | / | -49% | 21% | ?
CC(=O)c1c(C)oc2ccc(N(C(C)=O)S(=O)(=O)c3ccc(Br)cc3)cc12 | ? | -6% | ? | ? | ?
Cc1noc(C)c1S(=O)(=O)N(CC(=O)Nc1ccc(C(F)(F)F)cc1)c1ccc(C(C)C)cc1 | -8 | i | -14% | / | ?
COc1cc2c(cc1OC)C(C)=NCC2 | 0 | -1% | 11% | -5% | ?
COc1cccc(Nc2nc(N)nc(C(F)(F)F)n2)c1 | 38 | / | / | -21% | -3%
COc1nc(C)c2cc(C)oc2n1 | -28 | i | 8% | -5% | 0%
CC(=O)c1cn(CCOc2ccc(F)cc2)c2ccccc12 | 9 | / | / | 13µM* | ?
COc1ccc(CN(C(C)=O)c2cc(C)c([N+](=O)[O-])cc2OC)cc1OC | -31 | -3% | -5% | / | -20%
CCc1ccc2nc(N(Cc3cccnc3)C(=O)c3cccs3)sc2c1 | -61* | -5% | -14% | / | 21%
O=C(CC12CC3CC(CC(C3)C1)C2)NC1CC1 | 7 | -12% | -3% | -1% | 4%
COc1ccc(Br)c(C(=O)Nc2nc3ccccc3[nH]2)c1 | -18 | i | 8% | 17% | 32%
Fc1ccc(-c2nnn(Cc3ccccc3Cl)n2)cc1 | 5 | i | -2% | 2µM* | 52%
CC(=O)N1CCCc2ccc(NC(=O)c3ccc(OC(C)C)cc3)cc21 | -61* | -10% | -2% | / | 11µM*
COC(CNc1ncnc2sc(-c3ccccc3)cc12)OC | -32 | / | / | ? | -2%
Cc1ccc(OCCCSc2nc(-c3ccc(C(C)(C)C)cc3)nc3cc(=O)[nH]n23)cc1C | ? | -19% | -17% | / | -9%
CCOC(=O)Cn1c(COc2ccccc2OC)[n+](C)c2ccccc21 | 22 | / | / | ? | -10%
CCc1ccc(OCCCC(=O)Nc2ccc(S(=O)(=O)Nc3cc(C)nc(C)n3)cc2)cc1 | 15 | -6% | -6% | 7% | 28%
Cc1cccc(NC(=O)CN2c3ccccc3S(=O)(=O)c3ccccc32)c1C | 25 | -14% | -9% | / | -16%
Cc1nnc(SCc2cccc([N+](=O)[O-])c2)[nH]c1=O | -81* | i | 0% | -1% | -8%
CC(C)CCN(C(=O)Cc1ccc(Cl)c(Cl)c1)c1c(N)n(Cc2ccccc2)c(=O)[nH]c1=O | -31 | -8% | -14% | 10µM* | ?
COc1ccc(C(=O)Nc2ccccc2N2CCCCC2)cc1[N+](=O)[O-] | -63* | / | / | ? | ?
OC(COc1ccc(Cl)cc1Cl)CN1CCc2ccccc2C1 (stereo not drawn) | -26 | / | / | -12% | 27%
SMILES | HCMV antiviral | Vaccinia mCherry | Vaccinia Venus | HCV inh | FMDV inh
CC(C)(C)c1ccc(C(=O)NNc2ncccc2-n2cccc2)cc1 | -60* | / | / | -11% | -10%
CN(Cc1c(C(=O)N/N=C/c2ccccc2O)nnn1-c1nonc1N)C1CCCCC1 | -98* | ? | ? | / | -19%
Cc1cc(=O)c2ccc(Cl)cc2[nH]1 | -12 | -3% | -5% | 2%[8.37 µM] | -14%
CC(C)c1ccc(N2C(=O)NC(=O)/C(=C/C=C/c3ccco3)C2=O)cc1 | -101* | 4% | 42% | ? | 13µM*
Cc1cc(NCCCN)nc(-c2ccccc2O)n1 | 68 | / | -19% | 10µM* | 24%
COc1ccc2nc(NC(=O)c3cc(C)oc3C)sc2c1 | 46 | / | / | ? | 29%
Cc1ccc(C)c(OCC(=O)NCCNC(=O)COc2cc(C)ccc2C)c1 | 31 | / | / | ? | -29%

Screens deposited in PubChem by National Center for Advancing Translational Sciences (NCATS).
